Assay results published in PubChem BioAssay AID1961 (Sanford-Burnham Center for Chemical Genomics, 2009).
The campaign covered roughly 290,000 compounds. About 140 (0.048%) were called active.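 Rule for the calls: active = activation above 40% with more than 50 cells counted in the well; inconclusive = wells holding fewer than 50 cells, flagged as toxic or sparse; inactive = the rest.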 The full list was thinned out, with actives kept by preference.

Assays:
[1] = selective activators of receptor GPR55 – imaging, U2OS cells, beta-arrestin-GFP redistribution, primary screen (AID 1961); conditions: measured here: cytotoxicity, cells analyzed, at 10 µM;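 note: U2OS osteosarcoma cells stably expressing GPR55 and beta-arrestin-GFP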;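 for activation: plate controls were DMSO negative control for no effect and LPI positive control for full effect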
[2] = molecular target: G-protein coupled receptor 55 (Homo sapiens) (UniProt Q9Y2T6); test: as above; conditions: at 10 µM, stronger effect = higher value
G-protein coupled receptor 55 (Homo sapiens), sequence (Q9Y2T6 whole entry, looked up): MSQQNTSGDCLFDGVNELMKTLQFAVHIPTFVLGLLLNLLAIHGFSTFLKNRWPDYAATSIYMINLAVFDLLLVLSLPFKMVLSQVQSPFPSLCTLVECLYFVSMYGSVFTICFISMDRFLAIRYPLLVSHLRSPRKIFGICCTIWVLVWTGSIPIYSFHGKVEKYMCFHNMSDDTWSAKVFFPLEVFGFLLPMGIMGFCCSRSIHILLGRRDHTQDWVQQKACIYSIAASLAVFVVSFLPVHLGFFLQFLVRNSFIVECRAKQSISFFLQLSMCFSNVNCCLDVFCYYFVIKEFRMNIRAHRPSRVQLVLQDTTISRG

SMILES	cell count [1]	activation [2]
CC(=Nc1ccccc1N)c1c(O)n(C)c(=O)[nH]c1=O	323 cells	0.7% (inactive)
CN1/C(=C\C=C2C(=O)NC(=O)NC2=O)C(C)(C)c2ccccc21	294 cells	0.4% (inactive)
CN1/C(=C\C=C2C(=O)NC(=S)NC2=O)C(C)(C)c2ccccc21	268 cells	57.7% (active)
CN1/C(=C\C=Nc2ccccc2)C(C)(C)c2ccccc21	360 cells	-0.1% (inactive)
N[C@@H](Cc1c[nH]c2ccccc12)c1nnc(SCc2ccc(Cl)cc2)o1	304 cells	0.1% (inactive)
